Experimental data: PubChem BioAssay (NCATS)
Results filed as inconclusive are left out. Active and inactive are the calls of the source. Calls come from the whole dose curve; as a rule, active = well fitted curve in the direction sought with a large enough effect; inconclusive = small, poorly fitted or top-dose-only effect, or another doubt; inactive = no such curve, though single readings can be large; an effect the other way counts as inactive or inconclusive.

System: not listed separately
Test: Confirmation and Secondary Assay for Modulators of Hemoglobin Beta Chain Splicing at IVS2 705 locus (AID 930);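 note: HeLa cells stably expressing the EGFP-705 splicing reporter; GFP fluorescence per well restored by corrected splicing of the IVS2-705 intron in EGFP; % of control where 0% means no effect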
Conditions: HeLa EGFP-705 splicing reporter, GFP fluorescence, 48 h; series mostly up to 46.1 µM; activation: at the top concentration
In short: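 Secondary splice-site specificity test uses HeLa expressing CMV-driven EGFP interrupted by IVS2-705; cells were treated 2 days at 37C with 500 nM antisense PNA as positive control.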

activation, inactive:
CN(C)c1ccc(O)c2c1C[C@@H]1C[C@H]3C(N(C)C)C(=O)C(C(N)=O)=C(O)[C@@]3(O)C(=O)C1=C2O (some centres undefined) -0.896%
CC1(C)C=Cc2c(cc3occ(-c4ccc5c(c4)OCO5)c(=O)c3c2O)O1 0.392%
C=C1c2cccc(O)c2C(O)=C2C(=O)[C@]3(O)C(O)=C(C(N)=O)C(=O)C(N(C)C)C3C(O)C12 (some centres undefined) 1.47%
C[C@]12CCC(=O)C=C1CCC1C2C(O)C[C@]2(C)C1CC[C@]2(O)C(=O)COC(=O)CCC(=O)O (some centres undefined) 1.54%
Nc1nc2c(ncn2C2CC(O)C(CO)O2)c(=O)[nH]1 (centres undefined) -0.113% [at 38.3 µM]
COc1c2ccoc2c(OC)c2oc(=O)ccc12 -0.146% [at 38.3 µM]

Target: Ubiquitin carboxyl-terminal hydrolase 1 (Homo sapiens) (UniProt O94782)
Sequence (O94782 whole entry, looked up): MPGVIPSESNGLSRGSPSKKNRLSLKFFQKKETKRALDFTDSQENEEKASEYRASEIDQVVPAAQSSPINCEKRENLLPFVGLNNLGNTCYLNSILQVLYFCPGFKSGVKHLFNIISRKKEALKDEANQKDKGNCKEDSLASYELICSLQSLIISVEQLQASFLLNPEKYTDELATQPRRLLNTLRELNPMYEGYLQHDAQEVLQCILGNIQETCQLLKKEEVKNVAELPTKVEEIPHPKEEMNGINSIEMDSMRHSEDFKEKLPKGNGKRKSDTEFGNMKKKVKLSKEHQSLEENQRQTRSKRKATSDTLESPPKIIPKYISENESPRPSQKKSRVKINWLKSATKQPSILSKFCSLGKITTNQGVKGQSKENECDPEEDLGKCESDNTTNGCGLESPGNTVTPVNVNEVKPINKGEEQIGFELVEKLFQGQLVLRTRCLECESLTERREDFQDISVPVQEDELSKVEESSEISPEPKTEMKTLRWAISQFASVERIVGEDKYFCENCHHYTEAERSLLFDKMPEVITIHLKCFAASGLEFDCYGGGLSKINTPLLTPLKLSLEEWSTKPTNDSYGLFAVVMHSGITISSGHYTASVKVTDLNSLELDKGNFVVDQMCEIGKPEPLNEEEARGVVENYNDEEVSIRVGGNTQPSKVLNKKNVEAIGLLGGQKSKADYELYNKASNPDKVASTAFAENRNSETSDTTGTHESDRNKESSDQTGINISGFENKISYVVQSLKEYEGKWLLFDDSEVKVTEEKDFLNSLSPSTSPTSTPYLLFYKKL
Test: Inhibitors of USP1/UAF1: Pilot qHTS (AID 504865); note: nearly all actives have a fitted effect of over 35% in size; note: potency is the fitted concentration of half-maximal effect;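 for activity change, negative = inhibition: rhodamine fluorescence freed from ubiquitin-rhodamine substrate followed over time; top concentration of the series differs between compounds; % is set by controls: 0 for no effect and ±100 for the full control effect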
Conditions: purified USP1/UAF1, Ub-rhodamine cleavage fluorescence; series mostly up to 114 µM; activity change, negative = inhibition: at the top concentration
In short: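 Enzyme-free wells gave the negative control, while test wells held 1nM USP1/UAF1 preincubated with compound for 15 min at room temperature. Ub-Rho at 150nM final started the reaction, and fluorescence at 480/540 nm was recorded kinetically.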

Activity change, negative = inhibition, inactive:
OC[C@H]1O[C@@H](OC[C@H]2O[C@@H](O)[C@H](O)[C@@H](O)[C@@H]2O)[C@H](O)[C@@H](O)[C@@H]1O -6.13%
COc1ccc2c(=O)ccoc2c1 -4.25%
NC(Cc1cnc[nH]1)C(=O)Nc1ccc2ccccc2c1 (centres undefined) -8.8%
COc1ccc2cc1Oc1ccc(cc1)CC1c3cc(c(OC)cc3CCN1C)Oc1c(OC)c(OC)cc3c1C(C2)N(C)CC3 (centres undefined) -10.4%
O=C(/C=C/c1ccc(O)cc1)c1cccs1 -3.62%
CC(=O)OCC(=O)[C@@]1(O)CCC2C3CCC4=CC(=O)CC[C@]4(C)C3C(=O)C[C@]21C (some centres undefined) 1.04%
COc1c2ccoc2cc2oc(C)cc(=O)c12 -3.8%
COC(=O)CC1C(C)(C)C(=O)C2CC3C4=CC(=O)OC(c5ccoc5)[C@]4(C)CCC3[C@@]1(C)C2=O (some centres undefined) -13%
C[C@H]1[C@H]2CC[C@H]3C4CC=C5C[C@@H](N(C)C)CC[C@]5(C)C4CC[C@]23CN1C (some centres undefined) 2.65%
CC(=O)OC1CC2C(C)(C)C(=O)CC[C@]2(C)C2CC[C@]3(C)C(=CC(=O)OC3c3ccoc3)[C@]12C (some centres undefined) -13.2%
O=C(O)C(S)[C@@H](S)C(=O)O (some centres undefined) 7.51%
COc1cc2ccc(=O)oc2c(OC)c1OC -8.55%
NC(=O)c1ccc[n+]([C@@H]2OC(COP(=O)([O-])OP(=O)(O)OCC3OC(n4cnc5c(N)ncnc54)C(O)C3O)C(O)C2O)c1 (some centres undefined) -5.3%
CN(N=O)C(=O)N[C@H]1C(O)C(O)C(CO)O[C@@H]1O (some centres undefined) -9.39%
O=c1[nH]cnc2c1ncn2C1CC(O)C(CO)O1 (centres undefined) -11.5%
COc1cc(OC)c2c(=O)c(-c3ccccc3)coc2c1 -4.09%
C=C1C(=O)OC2C[C@@]3(C)CCCC(C)C3=CC12 (some centres undefined) -9.83%
O[N+]1=CC=CCC1=S.On1ccccc1=S.[Zn] -6.44%
COC(=O)C1OC(=O)C2OC23[C@]2(C)C(OC(C)=O)CC4C(C)(C)C(=O)CC[C@]4(C)C2CC[C@@]13C (some centres undefined) -6.92%
C=C1CCC2C(CC2(C)C)C(=O)CCC1O (centres undefined) -5.06%
CC(=O)OC1CC(OC(C)=O)[C@]2(C)C(CC(OC(C)=O)[C@@]3(C)C4=CC(=O)OC(c5ccoc5)[C@]4(C)CCC32)C1(C)C (some centres undefined) -14.7%
COc1cccc2c1C(=O)CC(c1ccccc1)O2 (centres undefined) -1.49%
CC1CC2C3CCC4=CC(=O)C=C[C@@]4(C)[C@]3(F)C(O)C[C@]2(C)[C@]1(O)C(=O)COP(=O)(O)O (some centres undefined) -3.77%
C[N+]1(C)C2CCC1CC(OC(=O)C(O)c1ccccc1)C2 (centres undefined) -8.47%
Nc1nc2c(c(=O)[nH]1)N=C(CNc1ccc(C(=O)NC(CCC(=O)O)C(=O)O)cc1)CN2 (centres undefined) -4.51%
OC[C@H]1O[C@@H](n2cnc3c(NCc4ccccc4)ncnc32)[C@H](O)[C@@H]1O -3.25%
CN(C)c1ccc(O)c2c1C[C@@H]1C[C@H]3C(N(C)C)C(=O)C(C(N)=O)=C(O)[C@@]3(O)C(=O)C1=C2O (some centres undefined) -14.2%
COC(=O)CCC(C)C1CCC2C3C(C[C@H](O)C12C)C1(C)CC[C@@H](O)CC1C[C@H]3O (some centres undefined) -14%
CC1(C)C=Cc2c(cc3occ(-c4ccc5c(c4)OCO5)c(=O)c3c2O)O1 -14.8%

Potency, active:
COc1cc2c(C)c3c4c(cc(OC)c(OC)c4c2cc1OC)CCN3C 25.1 µM
COc1cc2c(C=O)c3c4c(cc(OC)c(OC)c4c2cc1OC)CCN3C 22.4 µM
CC1/C=C/C=C/C=C/C=C/C=C/C=C/C=C/C(OC2OC(C)C(O)C(N)C2O)CC2O[C@@](O)(CC(O)CC(O)C(O)CCC(O)CC(O)CC(=O)OC(C)[C@H](C)C1O)CC(O)C2C(=O)O (some centres undefined) 56.2 µM
CCC(=O)O[C@H]1C(O[C@@H]2C(C)[C@H](O[C@H]3C[C@@](C)(OC)C(O)C(C)O3)C(C)C(=O)OC(CC)[C@@](C)(O)C(O)[C@H](C)C(=O)C(C)C[C@]2(C)O)OC(C)CC1N(C)C (some centres undefined) 20 µM
